Results taken from PubChem BioAssay.
Calls of active or inactive are those of the source.

How the values were obtained:
[1] = tested on: PRMT1 (protein arginine N-methyltransferase 1); experiment: PRMT1 binders on small-molecule microarrays, primary screen, biochemical, small-molecule microarray, 635 nm fluorescence (AID 1088); conditions: small-molecule microarray binding, higher = more signal;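 also: binding of Prmt1 protein to compounds spotted on small-molecule microarray slides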
[2] = yeast growth modulation, basal conditions, primary screen, YJM789 clinical isolate, OD600, 24 h (AID 1089);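 also: growth of clinical yeast isolate S. cerevisiae YJM 789 seeded 1000 cells per well; test concentration not given here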; conditions: S. cerevisiae YJM789 growth, higher = more signal, called active from +8 up or from −8 down
[3] = fission yeast growth modulation, primary screen, strain 972, OD600, 24 h, no modulator (AID 1090);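 also: basal condition with compound alone and no growth modifier present; test concentration not given here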; conditions: S. pombe 972 growth, higher = more signal, called active from +8 up or from −8 down
[4] = S. cerevisiae growth modulation with rapamycin, primary screen, strain BY4716, OD600, 96 h (AID 1091); conditions: higher = more signal, called active from +8 up or from −8 down; also: test concentration not given here
[5] = target: Torsin-1A-interacting protein 2 (Homo sapiens) (UniProt Q8NFQ8); experiment: LULL1 binders on small-molecule microarray, primary screen, cell lysate, human LULL1 lysate, 635/667 nm fluorescence (AID 1092); conditions: hLULL1 lysate binding, 635 nm fluorescence, higher = more signal;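 also: probe is lysate of COS7 cells overexpressing human LULL1; score merges per-feature 667 nm fluorescence with signal-to-noise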
[6] = E. coli growth modulation, two-sided OD650, primary screen, E. coli filamentation project, strain DRC41, 24 h (AID 1093); conditions: OD650, 24 h, higher = more signal, called active from +8 up or from −8 down;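 also: MC1000 strain lacking acrAB efflux and sulA so SOS filamentation is blocked; test concentration not given here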
[7] = small-molecule microarray binders of probe aLefty2, primary screen, biochemical, biotinylated probe, 635/667 nm fluorescence (AID 1094); conditions: higher = more signal;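 also: score merges spot fluorescence near 667 nm with spot signal-to-noise ratio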
[8] = tested on: Noggin (protein binding on small-molecule microarray); experiment: Noggin binders on small-molecule microarray, primary screen, biochemical, 635/667 nm fluorescence (AID 1095); conditions: 635 nm fluorescence, higher = more signal;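 also: score merges 667 nm feature fluorescence with signal to noise over triplicate slides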
[9] = target: Neurogenic locus notch homolog protein 3 (Homo sapiens) (UniProt Q9UM47); experiment: NOTCH3 binders on small-molecule microarray, primary screen, biochemical, 635/667 nm fluorescence (AID 1096); conditions: NOTCH3 binding, 635 nm fluorescence, higher = more signal
[10] = small-molecule microarray binders of probe aEGFR, primary screen, biochemical, biotinylated probe, 635/667 nm fluorescence (AID 1097); conditions: higher = more signal;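 also: probe is a biotinylated anti-EGFR antibody binding compounds printed on slides; score combines fluorescence near 667 nm and signal to noise of each spot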
[11] = tested on: Plasmodium falciparum Sir2 (PF13_0152, Sir2A); experiment: pfSir2 binders on small-molecule microarrays, primary screen, biochemical, small-molecule microarray, 635 nm fluorescence (AID 1098); conditions: small-molecule microarray binding, fluorescence 635 nm; higher = more signal;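 also: score merges spot fluorescence intensity with its signal-to-noise ratio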
[12] = small-molecule microarray binders of probe aDKK1, primary screen, biochemical, biotinylated probe, 635/667 nm fluorescence (AID 1099); conditions: higher = more signal;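 also: score merges 667nm spot fluorescence with signal to noise across triplicate slides; reference of the scale not given here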
[13] = small-molecule microarray binders of probe aCHRDL2, primary screen, biochemical, biotinylated probe, 635/667 nm fluorescence (AID 1100); conditions: higher = more signal
[14] = splicing luciferase reporter signal modulators, primary screen, spliceosome inhibition project, cell-based, HEK293, splice +/- reporter (AID 1101); conditions: luminescence, 24 h, higher = more signal, called active from +8 up or from −8 down;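 also: HEK293 cells carrying a splicing-competent luciferase reporter gene; test concentration not given here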
[15] = target: Fibroblast growth factor 10 (Homo sapiens) (UniProt O15520); experiment: FGF10 binders on small-molecule microarrays, primary screen, biochemical, small-molecule microarray, 635 nm fluorescence (AID 1102); conditions: FGF10 binding, fluorescence 635 nm, higher = more signal
[16] = tested on: glycogen synthase kinase-3 (GSK3A per assay name; protocol says GSK3B); experiment: GSK3 binders on small-molecule microarrays, primary screen, biochemical, small-molecule microarray, 635 nm fluorescence, GSK3A (AID 1103); conditions: small-molecule microarray binding, fluorescence 635 nm; higher = more signal; also: the record names both GSK3A and GSK3B
[17] = target: Epidermal growth factor receptor (Homo sapiens) (UniProt P00533); experiment: EGFR binders on small-molecule microarrays, primary screen, biochemical, small-molecule microarray, 635 nm fluorescence (AID 1104); conditions: EGFR binding, higher = more signal;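 also: score merges 667 nm emission intensity with spot signal to noise over triplicate slides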
[18] = target: Follistatin-related protein 3 (Homo sapiens) (UniProt O95633); experiment: FSTL3 binders on small-molecule microarrays, primary screen, biochemical, small-molecule microarray, 635 nm fluorescence (AID 1105); conditions: FSTL3 binding, higher = more signal;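 also: score merges emission near 667 nm and signal to noise per printed spot across three slides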
[19] = target: Dickkopf-related protein 1 (Homo sapiens) (UniProt O94907); experiment: DKK1 binders on small-molecule microarrays, primary screen, biochemical, small-molecule microarray, 635 nm fluorescence scan (AID 1106); conditions: DKK1 binding, higher = more signal;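 also: score merges emission near 667 nm with signal to noise over three replicate slides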
[20] = tested on: Inhibin beta A chain (activin A); experiment: INHBA (activin A) binders on microarrays, primary screen, biochemical, small-molecule microarray, 635 nm fluorescence scan (AID 1107); conditions: small-molecule microarray binding, higher = more signal;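 also: mouse activin A protein probed at 4.33 µg/mL on printed slides; score merges bound-protein fluorescence near 667 nm with spot signal-to-noise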

Follistatin-related protein 3 (Homo sapiens), sequence (O95633 whole entry, looked up): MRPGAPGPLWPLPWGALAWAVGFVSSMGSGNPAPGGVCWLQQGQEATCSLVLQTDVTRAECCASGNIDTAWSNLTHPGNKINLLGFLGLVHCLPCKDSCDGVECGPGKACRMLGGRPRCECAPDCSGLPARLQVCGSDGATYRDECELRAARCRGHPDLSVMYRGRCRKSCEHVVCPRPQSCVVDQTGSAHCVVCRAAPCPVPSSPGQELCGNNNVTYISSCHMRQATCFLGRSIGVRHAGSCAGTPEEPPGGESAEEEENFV
Dickkopf-related protein 1 (Homo sapiens), sequence (O94907 whole entry, looked up): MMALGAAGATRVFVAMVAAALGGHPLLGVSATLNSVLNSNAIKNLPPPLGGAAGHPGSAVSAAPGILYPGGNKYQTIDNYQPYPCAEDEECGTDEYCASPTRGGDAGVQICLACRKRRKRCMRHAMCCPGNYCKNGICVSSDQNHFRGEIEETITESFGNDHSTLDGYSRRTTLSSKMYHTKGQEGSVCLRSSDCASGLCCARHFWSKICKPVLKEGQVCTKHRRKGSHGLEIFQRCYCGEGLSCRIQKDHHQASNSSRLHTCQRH
Fibroblast growth factor 10 (Homo sapiens), sequence (O15520 whole entry, looked up): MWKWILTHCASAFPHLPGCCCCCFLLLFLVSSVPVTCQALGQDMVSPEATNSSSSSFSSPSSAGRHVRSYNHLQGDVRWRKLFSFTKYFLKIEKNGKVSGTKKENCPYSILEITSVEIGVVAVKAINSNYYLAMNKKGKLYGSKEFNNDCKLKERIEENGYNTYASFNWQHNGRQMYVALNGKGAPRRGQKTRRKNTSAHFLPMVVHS
Neurogenic locus notch homolog protein 3 (Homo sapiens), sequence (Q9UM47 whole entry, looked up): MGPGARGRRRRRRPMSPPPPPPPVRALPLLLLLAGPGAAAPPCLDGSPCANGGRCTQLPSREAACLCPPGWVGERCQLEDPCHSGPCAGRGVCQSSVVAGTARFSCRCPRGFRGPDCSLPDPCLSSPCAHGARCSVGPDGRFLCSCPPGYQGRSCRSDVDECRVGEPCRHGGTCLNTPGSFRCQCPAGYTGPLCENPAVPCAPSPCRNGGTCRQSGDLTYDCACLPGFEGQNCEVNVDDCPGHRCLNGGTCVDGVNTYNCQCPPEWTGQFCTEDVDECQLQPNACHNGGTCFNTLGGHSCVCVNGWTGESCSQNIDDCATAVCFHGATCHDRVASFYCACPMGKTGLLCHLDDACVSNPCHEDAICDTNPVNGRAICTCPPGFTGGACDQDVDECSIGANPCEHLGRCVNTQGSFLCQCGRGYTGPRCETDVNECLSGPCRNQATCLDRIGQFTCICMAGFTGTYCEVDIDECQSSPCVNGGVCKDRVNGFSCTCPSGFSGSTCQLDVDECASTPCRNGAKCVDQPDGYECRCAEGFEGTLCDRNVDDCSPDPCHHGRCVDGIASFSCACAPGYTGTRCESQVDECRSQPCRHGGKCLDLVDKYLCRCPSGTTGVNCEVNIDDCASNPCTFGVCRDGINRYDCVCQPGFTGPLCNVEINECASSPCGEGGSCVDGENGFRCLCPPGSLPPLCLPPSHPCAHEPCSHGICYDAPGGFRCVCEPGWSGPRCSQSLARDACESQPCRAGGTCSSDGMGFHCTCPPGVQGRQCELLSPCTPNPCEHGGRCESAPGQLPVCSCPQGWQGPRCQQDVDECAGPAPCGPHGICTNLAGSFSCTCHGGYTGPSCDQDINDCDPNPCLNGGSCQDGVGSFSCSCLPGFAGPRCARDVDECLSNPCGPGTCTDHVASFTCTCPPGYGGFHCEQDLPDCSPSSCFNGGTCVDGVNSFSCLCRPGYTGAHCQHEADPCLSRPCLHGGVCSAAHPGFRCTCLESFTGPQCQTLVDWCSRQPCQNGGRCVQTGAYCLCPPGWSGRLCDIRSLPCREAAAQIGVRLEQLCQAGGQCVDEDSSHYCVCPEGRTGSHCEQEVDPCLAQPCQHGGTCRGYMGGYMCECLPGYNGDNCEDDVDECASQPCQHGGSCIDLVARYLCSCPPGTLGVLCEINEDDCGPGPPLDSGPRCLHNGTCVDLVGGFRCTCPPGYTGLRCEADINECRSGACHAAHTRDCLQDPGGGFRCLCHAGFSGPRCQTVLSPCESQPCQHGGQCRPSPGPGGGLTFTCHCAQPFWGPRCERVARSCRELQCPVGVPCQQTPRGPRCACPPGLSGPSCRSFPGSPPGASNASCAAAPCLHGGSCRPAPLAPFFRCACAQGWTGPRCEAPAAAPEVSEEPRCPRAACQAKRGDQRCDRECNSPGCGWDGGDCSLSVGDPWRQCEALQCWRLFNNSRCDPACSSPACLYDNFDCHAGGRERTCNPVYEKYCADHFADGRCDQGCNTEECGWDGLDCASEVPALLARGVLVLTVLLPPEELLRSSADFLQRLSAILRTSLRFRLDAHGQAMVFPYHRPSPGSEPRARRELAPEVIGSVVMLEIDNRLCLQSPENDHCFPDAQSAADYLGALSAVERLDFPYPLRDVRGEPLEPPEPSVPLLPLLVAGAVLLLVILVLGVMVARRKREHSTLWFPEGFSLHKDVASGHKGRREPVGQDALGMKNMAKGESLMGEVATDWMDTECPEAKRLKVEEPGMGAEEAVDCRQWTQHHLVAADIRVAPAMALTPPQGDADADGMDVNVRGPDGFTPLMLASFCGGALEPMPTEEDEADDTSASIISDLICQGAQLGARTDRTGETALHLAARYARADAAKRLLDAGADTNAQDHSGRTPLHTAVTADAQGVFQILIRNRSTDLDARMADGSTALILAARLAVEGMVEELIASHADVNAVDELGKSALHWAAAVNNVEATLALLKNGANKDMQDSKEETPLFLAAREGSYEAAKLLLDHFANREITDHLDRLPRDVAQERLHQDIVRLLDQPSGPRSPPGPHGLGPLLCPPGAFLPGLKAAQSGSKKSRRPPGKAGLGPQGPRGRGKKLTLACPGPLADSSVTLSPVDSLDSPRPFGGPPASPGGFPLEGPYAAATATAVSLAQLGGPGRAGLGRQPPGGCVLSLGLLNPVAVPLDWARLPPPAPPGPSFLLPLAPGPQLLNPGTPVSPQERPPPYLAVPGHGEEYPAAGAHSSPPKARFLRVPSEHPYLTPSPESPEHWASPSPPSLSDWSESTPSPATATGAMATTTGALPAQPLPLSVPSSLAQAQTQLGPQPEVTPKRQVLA
Epidermal growth factor receptor (Homo sapiens), sequence (P00533 whole entry, looked up): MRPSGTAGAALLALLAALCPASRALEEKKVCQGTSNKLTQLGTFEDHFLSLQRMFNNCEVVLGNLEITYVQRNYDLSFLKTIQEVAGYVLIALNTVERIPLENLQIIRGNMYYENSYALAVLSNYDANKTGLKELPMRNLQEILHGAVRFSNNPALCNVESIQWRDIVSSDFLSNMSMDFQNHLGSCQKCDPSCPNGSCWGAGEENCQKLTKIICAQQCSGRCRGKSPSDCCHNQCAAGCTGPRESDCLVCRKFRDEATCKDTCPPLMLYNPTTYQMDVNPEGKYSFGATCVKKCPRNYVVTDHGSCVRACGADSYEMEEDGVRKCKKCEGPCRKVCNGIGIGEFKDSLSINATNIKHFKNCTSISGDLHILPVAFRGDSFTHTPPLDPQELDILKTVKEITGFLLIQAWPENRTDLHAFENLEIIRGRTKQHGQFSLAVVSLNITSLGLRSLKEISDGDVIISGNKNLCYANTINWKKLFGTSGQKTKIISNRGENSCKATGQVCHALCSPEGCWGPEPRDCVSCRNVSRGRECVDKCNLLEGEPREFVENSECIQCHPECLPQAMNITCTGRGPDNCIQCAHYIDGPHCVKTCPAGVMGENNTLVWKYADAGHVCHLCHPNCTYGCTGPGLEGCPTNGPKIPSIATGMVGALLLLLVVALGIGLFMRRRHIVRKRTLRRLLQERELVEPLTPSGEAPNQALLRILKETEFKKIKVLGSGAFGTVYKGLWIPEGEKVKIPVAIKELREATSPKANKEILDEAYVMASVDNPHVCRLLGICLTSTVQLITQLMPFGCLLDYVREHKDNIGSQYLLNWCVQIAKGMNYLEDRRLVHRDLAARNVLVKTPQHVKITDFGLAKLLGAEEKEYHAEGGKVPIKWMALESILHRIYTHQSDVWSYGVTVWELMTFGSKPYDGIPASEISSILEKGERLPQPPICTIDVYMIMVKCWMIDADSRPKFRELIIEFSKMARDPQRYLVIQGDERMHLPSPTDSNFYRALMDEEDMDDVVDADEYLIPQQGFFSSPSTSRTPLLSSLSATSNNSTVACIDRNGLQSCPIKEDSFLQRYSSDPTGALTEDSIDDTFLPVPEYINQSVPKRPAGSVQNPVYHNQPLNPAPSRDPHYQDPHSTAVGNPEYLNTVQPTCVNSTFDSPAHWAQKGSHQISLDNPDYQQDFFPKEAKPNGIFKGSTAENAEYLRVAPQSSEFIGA
Torsin-1A-interacting protein 2 (Homo sapiens), sequence (Q8NFQ8 whole entry, looked up): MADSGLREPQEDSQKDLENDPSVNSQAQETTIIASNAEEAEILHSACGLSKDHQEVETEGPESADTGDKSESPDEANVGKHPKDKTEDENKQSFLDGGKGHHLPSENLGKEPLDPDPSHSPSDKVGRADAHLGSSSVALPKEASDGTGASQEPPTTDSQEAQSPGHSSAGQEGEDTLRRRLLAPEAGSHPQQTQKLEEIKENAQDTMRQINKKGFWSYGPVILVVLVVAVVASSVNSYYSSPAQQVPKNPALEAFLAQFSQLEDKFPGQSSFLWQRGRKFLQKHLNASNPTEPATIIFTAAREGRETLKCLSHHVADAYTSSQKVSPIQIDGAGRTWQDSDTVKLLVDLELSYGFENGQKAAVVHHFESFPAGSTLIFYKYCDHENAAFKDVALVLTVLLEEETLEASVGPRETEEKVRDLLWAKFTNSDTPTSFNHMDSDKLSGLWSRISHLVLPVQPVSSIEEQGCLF

| SMILES | composite z-score [1] | z-score [2] | z-score [3] | z-score [4] | composite z-score [5] | z-score [6] | composite z-score [7] | composite z-score [8] | composite z-score [9] | composite z-score [10] | composite z-score [11] | composite z-score [12] | composite z-score [13] | z-score [14] | composite z-score [15] | composite z-score [16] | composite z-score [17] | composite z-score [18] | composite z-score [19] | composite z-score [20] |
| --- | --- | --- | --- | --- | --- | --- | --- | --- | --- | --- | --- | --- | --- | --- | --- | --- | --- | --- | --- | --- |
| COC(=O)[C@@]1(Cc2ccccc2)[C@H]2c3cc(C(=O)N(C)C)n(CCc4ccc(O)c(OC)c4)c3C[C@H]2CN1C(=O)c1ccccc1 | -0.26 | 0.031 (inactive) | -0.0531 (inactive) | 0.409 (inactive) | 0.47 | -0.452 (inactive) | 0.425 | 0.374 | 0.489 | 0.992 | 0.0108 | 1.32 | 0.379 | 0.905 (inactive) | 0.626 | 0.652 | 0.569 | 0.37 | 0.358 | -0.0861 |
| CC(C)N1CC=CC23O[C@@H]4C=CCOC(=O)[C@@H]4[C@H]2C(=O)N(CCCO)[C@@H]3C1=O (stereo not given in full) | 0.943 | -1.46 (inactive) | -2.28 (inactive) | -1.58 (inactive) | 2.41 | 2.67 (inactive) | -0.178 | 0.927 | -0.145 | -0.178 | 1.95 | -0.286 | 0.627 | -3 (inactive) | -0.0827 | 0.0274 | -0.42 | -0.123 | -0.74 | 0.929 |
| CN1C(=O)C2C=CC(C(O)COCc3ccccc3)N(N(c3ccccc3)c3ccccc3)C2C1=O (stereo not given) | 0.482 | 0.298 (inactive) | -1.86 (inactive) | 0.544 (inactive) | 2.11 | -0.0181 (inactive) | 0.388 | -0.419 | 0.894 | 0.726 | 0.35 | 0.553 | 0.815 | 0.915 (inactive) | 0.126 | -0.588 | 0.238 | 0.127 | -0.674 | -0.101 |
| COC(=O)[C@@]1(Cc2ccccc2N=[N+]=[N-])N=C(c2ccc(OCCCO)cc2)O[C@H]1c1ccccc1N=[N+]=[N-] | 1.54 | -1.13 (inactive) | -3.84 (inactive) | 26.2 (active) | 2.05 | 1.51 (inactive) | 0.258 | 0.717 | 0.647 | -0.0211 | 1.52 | 0.793 | 1 | 7.07 (inactive) | 0.386 | 0.65 | -0.098 | 0.419 | 0.0345 | 1.31 |
| COc1cc(OC)c(C(O)C2C=CC3C(=O)N(C)C(=O)C3N2NC(=O)OC(C)(C)C)cc1Br (stereo not given) | 1.54 | 0.24 (inactive) | -0.324 (inactive) | 0.828 (inactive) | 3.39 | -0.188 (inactive) | 0.368 | 0.137 | 1.02 | 0.128 | 1.07 | 0.993 | 1.15 | 1.51 (inactive) | 1.32 | 1.33 | 0.26 | 1.41 | 0.057 | 0.594 |
| [N-]=[N+]=Nc1ccccc1C[C@]1(C(=O)N2CCOCC2)N=C(c2ccc(OCCCO)cc2)O[C@H]1c1ccccc1 | 1.55 | 0.491 (inactive) | -8.46 (active) | 1.42 (inactive) | 2.69 | 1.94 (inactive) | 0.178 | 0.593 | 0.871 | 0.134 | 1.11 | 1.45 | 1.03 | -0.963 (inactive) | 1.16 | 1.29 | 0.307 | 1.01 | 1.93 | 0.52 |
| COc1ccc(CCNC(=O)[C@@]2(Sc3ccc(C)cc3)CC(=O)N(C3Cc4ccccc4C3)[C@@H]2c2ccc(CO)cc2)cc1 | 1.54 | 0.593 (inactive) | -0.468 (inactive) | 0.707 (inactive) | 1.88 | -1.79 (inactive) | 0.0511 | 2.07 | 1.02 | 0.0707 | 0.672 | 0.167 | -0.0208 | -1.67 (inactive) | 1.78 | 1.27 | 0.494 | 1.51 | 2.06 | 1.23 |
| CCOC(=O)C[C@H]1[C@H](OC(=O)c2ccc(C(=O)c3ccccc3)cc2)[C@@H](NC(=O)Cc2ccc(OC)cc2)c2cc(OCCCO)ccc2N1C(=O)c1ccccc1 | 0.139 | -0.12 (inactive) | 0.169 (inactive) | -0.378 (inactive) | 1.19 | -0.978 (inactive) | 0.0759 | 0.359 | -0.0979 | -0.0219 | -0.186 | 0.0467 | 0.521 | -0.449 (inactive) | 0.281 | -0.0732 | 0.12 | -0.0059 | 0.0251 | 0.643 |
| COC(=O)[C@@]1(Cc2ccc(F)cc2)[C@H]2c3cc(C(=O)N(C)C)n(CCc4ccc(O)c(OC)c4)c3C[C@H]2CN1C(=O)c1ccccc1 | -0.646 | 0.503 (inactive) | 0.459 (inactive) | 0.689 (inactive) | 1.01 | -0.849 (inactive) | 1.42 | 0.446 | 0.237 | 1.25 | 0.0736 | 2.29 | 0.884 | 0.655 (inactive) | 1.05 | 0.776 | 1.45 | 0.62 | 0.399 | 0.366 |
| C=C(C)c1cc2c(c(CCCCCC)n1)[Si](C(C)C)(C(C)C)OC2 | -0.293 | 1.21 (inactive) | 0.653 (inactive) | -0.9 (inactive) | -1.03 | -1.17 (inactive) | -0.193 | -0.714 | -0.64 | -0.287 | -0.491 | -0.304 | 0.149 | -0.392 (inactive) | -1.04 | -1.18 | -1.01 | -1.24 | -1.31 | 0.138 |
